“And” between values parts separate entries of the source, which are not always exact repeats. Equal entries are not always repeated. Out of some 300,000 compounds screened, about 37,000 (12%) were called active. What follows is part of a selection rich in actives, with near analogues and random picks from the rest. A number with no mark means an inactive call. No stated cut-off is given here; in the data, active means max response mostly above about 13% (no sharp cut-off); inactive means mostly below about 14%.
Assay: Cycloheximide Counterscreen for Small Molecule Inhibitors of Shiga Toxin; further: read at 38.3 µM for the half of the compounds with a filed dose; 0% is about no effect
Settings: cell reporter, cycloheximide protein synthesis inhibition counterscreen; hits give high values

| SMILES | max response |
| --- | --- |
| CCCOC(=O)Nc1ccccc1C(N)=O | -2.21% |
| COc1cc(C(CCN2CCN(c3ccccc3)CC2)c2c(OC)cc(OC)c3ccc(=O)oc23)cc(OC)c1OC (stereo not drawn) | -1.52% and 15.6% |
| Cc1ccc(N2CCN(C3=NC(=O)/C(=C\c4cccs4)S3)CC2)cc1 | 3.49% |
| CCOC(=O)c1cc(C(=O)Nc2ccc(S(=O)(=O)Nc3ccc(OC)cc3)cc2)nn1C | 3.41% |
| Cc1cccc(C)c1OCCN1CCOCC1 | 0.405% |
| Cc1ccc(S(=O)(=O)/N=C(\CN2CCOCC2)N2CCOCC2)cc1 | -4.56% |
| O=C(c1ccc(Cl)c(Cl)c1)N1CCCC1 | -2.63% |
| O=C(/C(=C/c1cccc(Cl)c1)c1nc2ccccc2[nH]1)c1ccccc1 | 46.6% (active) |
| C=CCN(Cc1nc(-c2cc(OC)c3c(c2)OCO3)oc1C)C1CCS(=O)(=O)C1 (stereo not drawn) | -2.18% |
| CCC(C(=O)NC1CCCCC1)N(C(=O)c1snc(C(N)=O)c1N)c1ccc(OC)cc1OC (stereo not drawn) | -5.48% |
| CCOC(=O)c1sc(/N=C/Nc2nc(C)c(C(=O)OCC)s2)nc1C | 10.8% |
| O=C(CCS(=O)(=O)c1ccccc1)NC1CCCC1 | 49.1% (active) |
| CCc1ccc(CNC(=O)CCc2nc(-c3cccs3)no2)cc1 | -4.69% |
| CCc1ccc(N(C(=O)c2csnn2)C(C(=O)NC2CCCCC2)c2ccncc2)cc1 (stereo not drawn) | 8.95% |
| C=CCn1c(=S)[nH]c2scc(-c3ccco3)c2c1=O | -1.66% |
| COc1cc(/C(=C/c2ccccc2)c2ccccc2)c2c(c1)oc1ccccc12 | -1.79% |
| CCn1c(SC)nc(O)c(C(c2ccc(OC)c(O)c2)c2c(O)nc(SC)n(CC)c2=O)c1=O | 18.8% |
| CC(=O)c1cc(CN2CCC(n3nccc3NC(=O)c3ccccc3Cl)CC2)cs1 | -1.43% |
| CC(C)CNC(=O)C(=O)NCC(c1ccc2c(c1)OCO2)N1CCOCC1 (stereo not drawn) | -4.38% |
| Cc1nn2cc(-c3ccc(Cl)cc3)cnc2c1Br | 23.7% (active) |
| Cc1cccc(C(=O)Nc2ccccc2-c2nnn(CC(=O)Nc3ccc4c(c3)OCCO4)n2)c1 | -4.9% |
| COc1ccc2c(c1)C(NS(=O)(=O)OCC(Cl)(Cl)Cl)CCC2 (stereo not drawn) | 0.921% |
| COc1ccc(OCCCCN2CCC(C)CC2)cc1 | -5.4% |
| O=C1N=C(N2CCOCC2)S/C1=C\C=C/c1ccccc1 | 44.4% (active) |

| SMILES | max response |
| --- | --- |
| O=C(CN1C(=O)S/C(=C\c2ccccc2Cl)C1=O)NC1C=CS(=O)(=O)C1 (stereo not drawn) | 1% |
| CNC(=O)c1c(NC(NC(=O)c2ccco2)C(=O)c2ccc(Cl)cc2)sc2c1CCCC2 (stereo not drawn) | -2.69% |
| CCn1ccnc1CN(C)Cc1nc(-c2ccc3c(c2)OCO3)no1 | 28.4% (active) |
| CCC/C=C(\CCC)C(NC(=O)Cc1ccccc1)c1ccc(C(=O)OC)cc1 (stereo not drawn) | -2.68% |
| Cc1cccc(CCNC(=O)Cn2ncc3c([nH]c4ccc(C)cc43)c2=O)c1 | -2.84% |
| CCn1c(COc2ccccc2)nnc1SCC(=O)Nc1ccc2c(c1)OCCO2 | 8.26% |
| c1c2c(cc3sc(N4CCCCC4)nc13)OCCO2 | 25.6% (active) |
| O=C(NNS(=O)(=O)c1ccc(F)cc1)C1CCCCC1 | -1.22% |
| Clc1ccc(N/N=C/c2cccs2)nn1 | 22.2% (active) |
| O=C(Cc1ccc(Cl)cc1)NCc1nc(-c2ccccc2)no1 | 16.7% |
| CC[C@H](C)[C@H](NC(=O)[C@H](Cc1cnc[nH]1)NC(=O)[C@@H](N)CCC(=O)O)C(=O)N1CCC[C@H]1C(=O)N[C@@H](C)C(=O)O | -2.98% |
| COCc1c(C(=O)N/N=C\c2cccnc2)nnn1-c1nonc1N | -4.36% |
| CC(C)S(=O)(=O)c1csc(NC(=O)Nc2ccc(Cl)cc2)c1Cl | 17.4% (active) |
| Cc1ccc(NC(=O)CSc2nnc(CNC(=O)c3ccccc3F)o2)cc1Cl | 7.13% |
| Cn1c(=O)n(C)c2cc(S(=O)(=O)N3CCCc4ccccc43)ccc21 | -0.606% |
| COc1ccc(-c2ocnc2C(=O)Nc2ccc3c(c2)CCC3)cc1 | -4.1% |
| CS(=O)(=O)N1CCc2cc(C(=O)Nc3ccccc3)ccc21 | -1.85% |
| COc1ccc(-c2onc(C)c2-c2ccc3c(c2)OCCO3)c(O)c1 | -1.9% |
| CC(=O)Nc1ccc(Nc2c3ccccc3nc3ccccc23)cc1 | -9.79% |
| CCOc1c(Cl)cc(/C=N/O)cc1OC | 5.27% |
| CCOC(=O)C1=C(c2ccccc2)NC(=O)NC1c1cc(OCC)c(O)c([N+](=O)[O-])c1 (stereo not drawn) | -1.22% |
| N/C(=N\OC(=O)c1ccc2c(c1)OCO2)c1ccc(Br)cc1 | 32.7% (active) |
| CCC(CC)c1nnc(NC(=O)c2nn(C)c(=O)c3ccccc23)s1 | -3.83% |
| CCc1ccc(NC(=O)c2ccc(Cn3cc([N+](=O)[O-])cn3)cc2)cc1 | 26.2% (active) |

| SMILES | max response |
| --- | --- |
| CCn1c(SCC(=O)NC2=NCCS2)nnc1C(C)NC(=O)c1ccccc1F (stereo not drawn) | -2.33% |
| c1ccc(-c2cn3c(n2)CCc2ccc4cccnc4c2-3)cc1 | 11.1% |
| CCc1ccc(-c2nnn(Cc3nn[nH]n3)n2)cc1 | -4.49% |
| COc1cccc2c(N/N=C/c3ccco3)cc(C)nc12 | 18.9% |
| Cc1ccccc1NC(=O)N1CCCC1C(=O)NCc1ccccc1 (stereo not drawn) | -1.83% |
| CCN1N=C(c2ccccc2)CCC1=O | -2.27% |
| OCCCN1c2ccccc2Nc2nnc(-c3ccccc3)cc21 | 36.8% (active) |
| Cc1ccc(S(=O)(=O)N2CCC(Oc3ccc(-n4cnnn4)cc3)CC2)cc1 | -4.88% |
| Cc1ccc(N(Cc2cc(=O)[nH]c3ccccc23)C(=O)CCl)cc1 | -3.54% |
| C=CCc1ccccc1OCC(O)CN1CCN(CCO)CC1 (stereo not drawn) | -1.25% |
| CCOC(=O)N1CCN(S(=O)(=O)c2ccc(Br)cc2)CC1 | -0.649% |
| COc1cc(C(=O)OC(C)C(=O)NCC2CCCCC2)cc(NC(=O)c2ccco2)c1OC (stereo not drawn) | -2.06% |
| COCc1cc(C)nc2sc(C(=O)NC3CCCCC3)c(N)c12 | 11.4% |
| CCc1c(C)nc(SCC(=O)NC2CCCC2)[nH]c1=O | 4.69% |
| COc1ccc(CCNC(=S)N2CCN(S(=O)(=O)c3ccc(Cl)cc3)CC2)cc1 | -4.46% |
| c1ccc2c(c1)CSc1sccc1C2=C1CCNCC1 | -3.55% |
| O=C(Nc1ccc2c(c1)OCO2)c1ccc(N2C(=O)c3ccccc3C2=O)cc1 | 14.1% |
| CCOC(=O)C1(CCOc2ccccc2)CCN(Cc2ccc(C#CCCO)cc2)CC1 | -3.24% |
| COc1ccc(CC(=O)c2ccc(O)cc2O)cc1OC | 12.9% (active) |
| CC(=O)c1cccc(-n2nnnc2SCC(=O)NNC(=O)C2CCCCC2)c1 | 0.0917% |
| Cc1cc(C)cc(Oc2nc3c(C)cccn3c(=O)c2/C=C(\C#N)C(=O)NC2CCS(=O)(=O)C2)c1 (stereo not drawn) | -2.61% |
| Cc1ccc(NC(=O)NC(=O)N(C2CCCCC2)S(=O)(=O)c2ccccc2)cc1 | 40.9% (active) |
| Cc1ccc(NC(=S)Nc2ncccc2C)c(C)c1 | 42.7% (active) |
| O=C(c1ccc(CS(=O)(=O)c2ccccc2)o1)N1CCN(c2ccccc2)CC1 | -5.15% |

| SMILES | max response |
| --- | --- |
| Cc1cc(N/N=C\c2ccc(Br)cc2)nc(-n2nc(C)cc2C)n1 | -2.43% |
| Cc1ccc(-c2nnc(Nc3ccc(C(=O)N(C)C)cc3)c3ccccc23)cc1S(N)(=O)=O | -2.16% |
| CC(=O)c1cc(-c2ccccc2)n(CC(=O)NC2CCCCC2)c1C | -3.63% |
| C=C1CCN(Cc2ccc(OC)cc2)S(=O)(=O)c2ccccc21 | 12.8% |
| Cc1cccc(C)c1N1C(=O)CN(Cc2ccccc2)C1=S | -2.32% |
| O=[N+]([O-])c1ccc(N(CCO)Cc2ccccc2)c([N+](=O)[O-])c1 | -2.22% |
| Cc1ccc(C2CN(C)CC2C(=O)c2ccc(F)cc2)cc1 (stereo not drawn) | -3.61% |
| CCCOc1ccc(NC(=O)CC2C(=O)N(C)C(=S)N2Cc2ccc3c(c2)OCO3)cc1 (stereo not drawn) | -2.42% |
| NS(=O)(=O)c1ccc(NC(=S)NNC(=O)c2cccs2)cc1 | 29.3% (active) |
| COc1ccc(C(=O)C2CN(C)CC2C(=O)c2ccc(OC)cc2)cc1 (stereo not drawn) | 19% (active) |
| Cc1occc1C(=O)NC1CCCN(Cc2ccc(CC(C)C)cc2)C1 (stereo not drawn) | 9.49% |
| CN(C)CCCNC(=O)c1ccc2[nH]c3ccccc3c2c1 | -1.73% |
| CC(C)(C)c1ccc(Cn2nnc3c(=O)[nH]c(C4CCCN(C(=O)c5ccco5)C4)nc32)cc1 (stereo not drawn) | 4.58% |
| CCCc1cc(-c2n[nH]c(=S)n2CC)c2ccccc2n1 | -5.71% |
| Oc1ccccc1C=NC1CCCCC1N=Cc1ccccc1O (stereo not drawn) | 6.63% |
| Cc1cc(NC(=O)CSCc2ccccc2C)no1 | 12.4% |
| CCOC(=O)c1cccc(NS(=O)(=O)c2c(C(=O)N3CCCCCC3)c(C)n(C)c2C)c1 | 1.94% |
| Cc1ccc(NC(=O)C2CCCN2C(=O)OCc2ccccc2)cc1C (stereo not drawn) | 7.92% |
| CCn1c2ccccc2c2cc(NC(=O)C/C(C)=N/NC(=O)c3ccccc3N)ccc21 | 39.3% (active) |
| CCc1ccc(NC(=O)Cn2ncn3c(cc4ccccc43)c2=O)cc1 | -4.36% |
| O=C(Nc1cccc(-c2nnc(-c3ccccc3)o2)c1)C1CCCO1 (stereo not drawn) | 37.3% (active) |
